Where “and” joins values, the source holds several entries; their conditions need not be identical. Identical values can stand only once. Screen size: about 5,500 compounds; about 2,000 (36%) were called active. Another 18% or so got no clear call; they are omitted. No stated cut-off is given here; in the data, active means normalized growth mostly below about 0.91 (no sharp cut-off); inconclusive means no clear call, values can overlap the other calls; inactive means mostly above about 0.92. The list shows a part of the results.
Experiment: chemical genetic growth profiling, strain panel (AID 1159580);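 further: tested at 20 µM; growth read once vehicle control cultures reached saturation at 30 °C; 1 = growth at the plate median or of vehicle wells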
Details: S. cerevisiae deletion strains, growth OD

Measured: normalized growth

CCC(C)C(=O)O[C@H]1[C@H](O)C2C(CN3CC(C)CCC3[C@@]2(C)O)C2C[C@]34O[C@]5(O)C(OC(=O)C(C)(O)CC)CC[C@@]3(C)C5C(OC(C)=O)[C@@H](OC(C)=O)C4[C@@]21O (stereo partly specified)
inactive: locus YAL013W, strain DEP1, stronger effect = lower value 1.01 | locus YAL021C, strain ccr4, stronger effect = lower value 1.01 | locus YAL026C, strain drs2, stronger effect = lower value 1.02 | locus YAL030W, strain snc1, stronger effect = lower value 1.01 | locus YBL061C, strain skt5, stronger effect = lower value 1.01 | locus YBR009C, strain hhf1, stronger effect = lower value 1.02 | locus YBR021W, strain FUR4, stronger effect = lower value 1.01 | locus YBR023C, strain chs3, stronger effect = lower value 1.03 | locus YBR171W, strain sec66, stronger effect = lower value 1.03 | locus YBR229C, strain ROT2, stronger effect = lower value 0.999 | locus YBR231C, strain swc5, stronger effect = lower value 1.01 | locus YBR279W, strain paf1, stronger effect = lower value 1.02 | locus YCL011C, strain gbp2, stronger effect = lower value 1.02 | locus YCL016C, strain dcc1, stronger effect = lower value 1.03 | locus YCL029C, strain bik1, stronger effect = lower value 0.988 | locus YCL069W, strain vba3, stronger effect = lower value 1.02 | locus YCR088W, strain abp1, stronger effect = lower value 1.02 | locus YDL005C, strain med2, stronger effect = lower value 1.03 | locus YDL035C, strain GPR1, stronger effect = lower value 1.02 | locus YDL040C, strain nat1, stronger effect = lower value 1.02 | locus YDL074C, strain BRE1, stronger effect = lower value 1.02 | locus YDL101C, strain DUN1, stronger effect = lower value 1.02 | locus YDL134C, strain PPH21, stronger effect = lower value 1.01 | locus YDL185W, strain tfp1, stronger effect = lower value 0.995 | locus YDL192W, strain arf1, stronger effect = lower value 0.99 | locus YDR001C, strain nth1, stronger effect = lower value 1.01 | locus YDR069C, strain doa4, stronger effect = lower value 1.02 | locus YDR101C, strain arx1, stronger effect = lower value 0.991 | locus YDR137W, strain rgp1, stronger effect = lower value 1.04 | locus YDR150W, strain NUM1, stronger effect = lower value 1.02 | locus YDR159W, strain sac3, stronger effect = lower value 1.04 | locus YDR162C, strain NBP2, stronger effect = lower value 1.02 | locus YDR195W, strain ref2 1.01 | locus YDR297W, strain sur2, stronger effect = lower value 1.01 | locus YDR318W, strain mcm21, stronger effect = lower value 0.984 | locus YDR334W, strain swr1, stronger effect = lower value 1.02 | locus YDR335W, strain msn5, stronger effect = lower value 1.05 | locus YDR388W, stronger effect = lower value 0.989 | locus YDR392W, strain spt3, stronger effect = lower value 1.04 | locus YDR502C, strain sam2, stronger effect = lower value 0.989 | locus YEL003W, strain gim4, stronger effect = lower value 1.02 | locus YEL037C, strain rad23, stronger effect = lower value 1.03 | locus YEL061C, strain CIN8 (second series), stronger effect = lower value 1.02 | locus YEL061C, strain CIN8, stronger effect = lower value 1.01 | locus YER015W, strain faa2, stronger effect = lower value 1.02 | locus YER016W, strain bim1, stronger effect = lower value 1.03 | locus YER110C, stronger effect = lower value 0.982 | locus YER111C, strain swi4, stronger effect = lower value 1.02 | locus YER155C, strain BEM2 (second series), stronger effect = lower value 1.03 | locus YER155C, strain BEM2, stronger effect = lower value 1 | locus YER167W, strain BCK2, stronger effect = lower value 1.02 | locus YFR010W, strain ubp6, stronger effect = lower value 1.01 | locus YGL078C, strain dbp3, stronger effect = lower value 0.986 | locus YGL086W, strain mad1, stronger effect = lower value 1 | locus YGL167C, strain pmr1, stronger effect = lower value 1.01 | locus YGL173C, strain kem1, stronger effect = lower value 1.03 | locus YGL227W, strain vid30, stronger effect = lower value 1.03 | locus YGL240W, strain doc1, stronger effect = lower value 1.01 | locus YGL248W, strain PDE1, stronger effect = lower value 1.01 | locus YGL253W, strain hxk2, stronger effect = lower value 1.04 | locus YGR078C, strain PAC10, stronger effect = lower value 1.02 | locus YGR135W, strain pre9, stronger effect = lower value 0.983 | locus YGR229C, strain SMI1, stronger effect = lower value 1 | locus YGR252W, strain gcn5, stronger effect = lower value 0.965 | locus YHR013C, strain ard1, stronger effect = lower value 1.05 | locus YHR027C, strain rpn1, stronger effect = lower value 1.03 | locus YHR030C, strain SLT2, stronger effect = lower value 1.01 and 1.05 | locus YHR079C, strain IRE1 (second series), stronger effect = lower value 0.993 | locus YHR079C, strain IRE1, stronger effect = lower value 1.01 | locus YHR094C, strain hxt1, stronger effect = lower value 0.99 | locus YHR129C, strain ARP1, stronger effect = lower value 1.01 | locus YHR142W, strain chs7, stronger effect = lower value 1.04 | locus YHR200W, strain rpn10, stronger effect = lower value 1 | locus YIL066C, strain RNR3, stronger effect = lower value 1.01 | locus YIL073C, strain SPO22, stronger effect = lower value 1.02 | locus YIL125W, strain kgd1, stronger effect = lower value 0.995 | locus YIR030C, strain dcg1, stronger effect = lower value 0.993 | locus YJL092W, strain hpr5, stronger effect = lower value 1.02 | locus YJL095W, strain BCK1 (second series), stronger effect = lower value 1.03 | locus YJL095W, strain BCK1, stronger effect = lower value 1.01 and 0.996 | locus YJL115W, strain asf1, stronger effect = lower value 1.03 | locus YJL129C, strain trk1, stronger effect = lower value 1.04 | locus YJL134W, strain LCB3, stronger effect = lower value 1.01 | locus YJL154C, strain vps35, stronger effect = lower value 1.02 | locus YJL164C, strain tpk1, stronger effect = lower value 1.01 | locus YJL166W, strain qcr8, stronger effect = lower value 1.01 | locus YJL168C, strain set2, stronger effect = lower value 0.996 | locus YJL187C, strain SWE1 (second series), stronger effect = lower value 1.01 | locus YJR043C, strain POL32, stronger effect = lower value 0.995 | locus YJR066W, strain TOR1, stronger effect = lower value 0.976 | locus YJR075W, strain HOC1, stronger effect = lower value 1
